This excerpt belongs to a sample that is enriched for hits.
ST2 IL33 inh – inhibitors of human ST2 (IL1RL1) binding to IL-33. AlphaLISA ST2-Fc/biotin-IL-33 interaction, 1 h. inhibition, % for hits at 17 µM. hit rate 2.3% among 78,000; in the data active = inhibition above about 30%
Target sequence (Q01638 whole entry, looked up): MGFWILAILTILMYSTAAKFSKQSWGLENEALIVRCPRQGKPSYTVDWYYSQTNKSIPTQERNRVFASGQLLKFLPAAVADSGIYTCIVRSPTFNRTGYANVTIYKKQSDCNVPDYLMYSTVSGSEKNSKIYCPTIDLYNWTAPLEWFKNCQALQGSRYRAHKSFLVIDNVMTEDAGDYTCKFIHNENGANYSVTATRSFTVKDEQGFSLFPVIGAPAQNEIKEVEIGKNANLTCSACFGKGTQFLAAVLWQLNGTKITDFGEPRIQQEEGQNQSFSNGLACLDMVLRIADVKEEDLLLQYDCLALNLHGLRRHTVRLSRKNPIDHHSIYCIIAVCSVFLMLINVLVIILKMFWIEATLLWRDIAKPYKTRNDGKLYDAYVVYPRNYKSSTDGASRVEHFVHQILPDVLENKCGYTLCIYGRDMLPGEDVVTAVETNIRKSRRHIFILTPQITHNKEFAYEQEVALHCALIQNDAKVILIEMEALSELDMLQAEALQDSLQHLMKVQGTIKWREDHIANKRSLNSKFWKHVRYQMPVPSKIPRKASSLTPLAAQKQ
* hit, by the source's call; i = inactive; ! = not active in a repeat.

SMILES	ST2 IL33 inh
COc1ccc(N(C(=O)c2cc(C)cc(C)c2)C2C=CS(=O)(=O)C2)cc1 (centres undefined)	i
CCOC(=O)C1=C(c2ccccc2)N(C)C(=O)NC1c1ccccc1 (centres undefined)	i
O=C(c1ccc([N+](=O)[O-])cc1)N(c1ccccn1)c1ccccn1	i
COc1cc(C2CC(c3ccccc3O)=NN2)ccc1O (centres undefined)	32%*
Cc1cc2ncn(C(=O)c3cccs3)c2cc1C	i
O=C1c2ccccc2C(=O)C1c1ccncc1	99%*
CC1=CC(=O)CC2C1(C)CCC(C)C2(C)CC/C(C)=C/C(=O)O (centres undefined)	i
COc1cccc(C(=O)COc2ccccc2Cl)c1	i
O=S(=O)(CCOc1ccccc1)N1C[C@H]2CC=CC[C@H]2C1	i
COc1cc(C)c(CN2CCN(c3ccc([N+](=O)[O-])cc3)CC2)cc1C	32%*
COc1ccc2oc(=Nc3ccc(C(C)=O)cc3)c(C(N)=O)cc2c1	40%*
NC(=O)CNC(=O)c1ccccc1	i
Cc1nnc(-c2cccc(-c3cc(N)nc4[nH]ccc34)c2)s1	i
COc1cccc2ccc(C3C(=O)c4ccccc4C3=O)nc12	i
Cn1c2c(c(=O)n(C)c1=O)C(c1ccccc1)C1=C(N2)c2ccccc2C1=O (centres undefined)	i
Cc1ccc(C=Nc2ccc(Br)cc2)cc1	i
Cc1c(Cl)cccc1N1C(=O)CSC1c1ccc([N+](=O)[O-])cc1 (centres undefined)	i
CCN(c1ccccc1)S(=O)(=O)c1ccc(OC)c(OC)c1	i
O=C(NC[C@H]1O[C@@H](CO)[C@@H](O)[C@H]1N1CCN(c2ccc(F)cc2)CC1)c1cccc(F)c1	i
O=C(c1cc([N+](=O)[O-])ccc1Cl)n1nnc2ccccc21	i
COc1cc(/C=C2\SC(=Nc3c(C)n(C)n(-c4ccccc4)c3=O)NC2=O)ccc1O	i
COc1ccc(C2SCCN2S(=O)(=O)c2cccc([N+](=O)[O-])c2)cc1OC (centres undefined)	i
CCc1ccc(S(=O)(=O)N(CC)CC)cc1	i
Cc1oc(-c2ccc(NC(=O)Cc3ccccc3)cc2)nc1CNC(=O)c1c(F)ccc(F)c1F	i
CN1CCc2c(cc(O)c(O)c2Cl)C(c2cccc(Cl)c2)C1 (centres undefined)	39%*
SMILES	ST2 IL33 inh
COc1cccc(C2=NN(C(=O)Cc3ccc([N+](=O)[O-])cc3)C(O)(C(F)(F)F)C2)c1 (centres undefined)	i
O=C(c1cc2ncc(Br)cn2n1)N1CCOCC1	38%*
Cc1cn(CCNc2nc(C3CCCC3)nc3c2CNC3)nn1	i
O=C(Nc1c[nH]c(=O)[nH]c1=O)c1ccc(Oc2ccc(C(=O)Nc3c[nH]c(=O)[nH]c3=O)cc2)cc1	36%*
C[C@H](NC(=O)Cc1ccccc1)c1ccccc1	i
CN(C(=O)c1ccccc1[N+](=O)[O-])c1ccccc1	i
Cn1c(=O)c2c(nc(SCC(=O)N3CCCCC3)n2C)n(C)c1=O	i
C=CCN(Cc1ccccc1OCC)C(=O)c1cnc2cccc(C)n2c1=O	i
CCn1cc(C=C2C(=O)OC(C)(C(C)(C)C)OC2=O)c2ccccc21 (centres undefined)	44%*
O=C(Nc1nc2ccccc2[nH]1)c1ccc2c(c1)OCO2	i
CSCC(=O)N[C@H]1CCN2C(=O)N(c3ccc(C(C)C)cc3)C(=O)[C@@H]2C1	52%*
O=C(NCc1ccc(F)cc1)N1CCCCC1CCn1ccnc1 (centres undefined)	i
Cc1ccccc1OCc1nnc(SCC(=O)NCCc2ccccc2)n1C	i
COc1ccc2nc(N3CCCC(C(=O)NCCCN4CCCC(C)C4)C3)sc2c1 (centres undefined)	i
Cc1cccc(CN2CCN(Cc3cn(C)nc3-c3ccccc3)CC2CCO)n1 (centres undefined)	i
O=[N+]([O-])c1ccc(O)c(C=Nc2ccc(-c3nc4ncccc4o3)cc2)c1	i
Cc1ccc(-n2c(SC(C)C)nc3c(c2=O)SCC3)cc1	36%*!
COc1ccc(OCC(O)CN2CCN(c3ccccc3F)CC2)c(C(C)(C)C)c1 (centres undefined)	i
O=C(C(Cl)Cl)N1CCN(c2ccc([N+](=O)[O-])cc2)CC1	i
C[C@H]1[C@@H]2[C@@H](O)C([C@H](C)C(=O)NCCN3CCOCC3)CC[C@@]2(C)CC[C@@H]1NC(=O)C1CCCCC1 (some centres undefined)	32%*
Cc1c(NS(=O)(=O)c2ccc3c(c2)C(=O)c2ccccc2-3)c(=O)n(-c2ccccc2)n1C	i
CC(=O)CSc1nc(-c2cccs2)cc(C(F)(F)F)c1C#N	i
O=C(CC[C@@H]1CNC(=O)[C@@H]2C[C@H](NC(=S)Nc3ccccc3)CN12)NC1CC1	i
Cc1ccc(S(=O)(=O)N2CCCC(C(=O)N3CCCC3)C2)cc1 (centres undefined)	i
CN(CCCNC(=O)C1CCN(c2ccc(-c3cccs3)nn2)CC1)Cc1ccccc1	i
SMILES	ST2 IL33 inh
CCOC(=O)C1C(=O)C=C(c2ccc(C)cc2)CC1c1ccccc1OCC (centres undefined)	i
COc1nc2c(cc1CNC(=O)CCc1cccnc1)C(=O)N(C1CCCC1)C2	i
O=C(O)c1ccc2c(c1)C(=O)N(c1ccc(-c3nc4ccccc4[nH]3)cc1)C2=O	i
CN1CCN(Cc2ccc(OCc3ccccc3)cc2)CC1	i
CCNc1nc(NCC)nc(NS(=O)(=O)c2ccc(C)cc2)n1	i
O=C(CCCn1c(=O)c2sccc2n(Cc2cccc([N+](=O)[O-])c2)c1=O)NCc1ccco1	i
COc1ccc(N(CC(=O)N[C@H]2C[C@@H]3CC[C@H]2C3)S(C)(=O)=O)cc1	i
Cc1nnc(Nc2ccc(Br)cc2)[nH]c1=O	i
CCCOc1ccc(C(=O)Nc2ccc(N3CCCC3)cc2)cc1	i
COc1cc2c3c(c1)C(C)CC(C)(C)N3C(=O)C2=O (centres undefined)	40%*
COCc1cc(C)nc2sc(C(=O)c3ccccc3)c(N)c12	i
Cc1nc2c(C(=O)NCCC(C)C)c[nH]n2c(=O)c1Cc1ccc(F)cc1Cl	i
CCOc1ccc(N2C(=O)S/C(=C\c3ccccc3)C2=O)cc1	i
Cc1ccc(C2(O)CCN(c3nc4ccccc4s3)CC2)nc1	i
O=C(COc1ccccc1)Nc1nc(-c2ccccc2)cs1	i
COc1ccc2cc3cc(C(=O)NCCCN4CCCCCC4)oc3nc2c1	31%*!
Cc1cccc(N=Cc2cc3c(cc2[N+](=O)[O-])OCO3)c1C	39%*
COc1cccc(NC(=O)CCC2CCN(Cc3cc4ccccc4o3)CC2)c1	i
C[C@H]1[C@@H]2[C@@H](O)C([C@H](C)C(=O)N(C)CCC#N)CC[C@@]2(C)CC[C@@H]1NC(=O)c1cncnc1 (some centres undefined)	i
COc1ccc(OC)c(C=Nc2ccc(S(N)(=O)=O)cc2)c1	i
Cc1ccc(Nc2cc(C)nc(N3CCN(S(=O)(=O)c4cc(C(C)C)ccc4C)CC3)n2)cc1	30%*
COc1ccc(S(=O)(=O)N=C2C=C(Nc3cccc(C)c3)C(=O)c3ccccc32)cc1	79%*

Bioassay records deposited in PubChem BioAssay by Paczesny and Yang Labs, IUPUI and University of Michigan.
